PubChem BioAssay (Tox21)
Where “and” joins values, the source holds several entries; their conditions need not be identical. Identical values can stand only once. Records with an inconclusive call do not appear. A structure can be active in one record and inactive in another. Calls of active or inactive are those of the source. Unless noted, the call rests on the fitted dose curve; in most records, active means well fitted curve in the direction sought with a large enough effect in the repeat runs; inconclusive means weak or mixed curves; inactive means no such curve, though single readings can be large; an effect the other way counts as inactive or inconclusive.

Key:
[1] = A CellTox Green Cytotoxicity Assay to monitor cytotoxicity in HEK293 cells - 32 hour (AID 1224881); further: nearly all actives have a fitted effect of over 40% in size; further: potency means the concentration at half of the fitted maximal effect
Summary of the method: (§1)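 Seeding of HEK293 cells together with cytotoxicity dye preceded a 5 h incubation at 37 C/5% CO2. Test compounds in DMSO were then added and fluorescence monitored across 40 h.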

[2] = A CellTox Green Cytotoxicity Assay to monitor cytotoxicity in HepG2 cells - 0 hour (AID 1224882); further: nearly all actives have a fitted effect of over 35% in size
Summary of the method: (§2)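 Nonlytic assay: viable cells exclude the dye, so fluorescence scales with cell death. HepG2 at 600 cells/well, compounds added after 5 h, signal read across 40 h.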

[3] = A CellTox Green Cytotoxicity Assay to monitor cytotoxicity in HepG2 cells - 32 hour (AID 1224883); further: nearly all actives have a fitted effect of over 50% in size; further: potency means the concentration at half of the fitted maximal effect
Summary of the method: as §2

[4] = A CellTox Green Cytotoxicity Assay to monitor cytotoxicity in HEK293 cells - 8 hour (AID 1224884); further: nearly all actives have a fitted effect of over 35% in size
Summary of the method: as §1

[5] = qHTS RealTime-Glo MT Cell Viability Assay in HepG2 cells - 16 hour (AID 1224885); further: nearly all actives have a fitted effect of over 50% in size
Summary of the method: (§3)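 Luminescence read-out: viable HepG2 cells reduce a prosubstrate to a NanoLuc substrate, giving a signal proportional to live cell number. Reads taken at 0, 8, 16, 24, 32 and 40 h of compound exposure at 37 C.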

[6] = qHTS RealTime-Glo MT Cell Viability Assay in HEK293 cells - 24 hour (AID 1224886); further: nearly all actives have a fitted effect of over 50% in size; further: potency means the concentration at half of the fitted maximal effect
Summary of the method: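 Nonlytic real-time viability readout: viable cells convert prosubstrate to NanoLuc substrate, giving luminescence proportional to live cell number. HEK293, 600 cells/well, compound added after 5 h, continuous culture at 37 C.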

[7] = qHTS RealTime-Glo MT Cell Viability Assay in HEK293 cells - 8 hour (AID 1224887); further: top concentration of the series differs between compounds; nearly all actives have a fitted effect of over 50% in size
Summary of the method: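 Tox21 screen in HEK293 using RealTime-Glo MT chemistry, with cells and reagent co-dispensed. Luminescence proportional to viable cell number was captured at intervals during 40 h compound exposure at 37 C.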

[8] = A CellTox Green Cytotoxicity Assay to monitor cytotoxicity in HEK293 cells - 16 hour (AID 1224888); further: nearly all actives have a fitted effect of over 35% in size
Summary of the method: as §1

[9] = A CellTox Green Cytotoxicity Assay to monitor cytotoxicity in HepG2 cells - 8 hour (AID 1224890); further: nearly all actives have a fitted effect of over 45% in size
Summary of the method: as §2

[10] = qHTS assay to identify small molecule antagonists of the estrogen receptor alpha (ER-alpha) signaling pathway using the BG1 cell line in the presence of 0.1 nM 17-beta-estradiol - cell viability counter screen (AID 1259241); further: nearly all actives have a fitted effect of over 40% in size
Summary of the method: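 VM7Luc4E2, 4,000 cells/well, phenol red-free medium + 10% charcoal-stripped FBS; 24 hr plating; cpd + 0.1 nM E2 final, 22 hr 37C/5% CO2; CellTiter-Fluor 30 min, fluorescence.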

[11] = molecular target: Estrogen receptor (Homo sapiens) (UniProt P03372); test: qHTS assay to identify small molecule antagonists of the estrogen receptor alpha (ER-alpha) signaling pathway using the BG1 cell line in the presence of 0.1 nM 17-beta-estradiol (AID 1259244); further: nearly all actives have a fitted effect of over 50% in size; further: potency means the concentration at half of the fitted maximal effect
Summary of the method: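 VM7Luc4E2; 4xERE-luciferase; 0.1 nM E2 final; 22 h co-incubation, 37C; ONE-Glo luminescence after 30 min at room temperature.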

[12] = qHTS assay to identify small molecule phospholipidosis (PLD) inducers (AID 1259344; active means well fitted curve in the direction sought with a large enough effect; an effect the other way counts as inactive or inconclusive)
Summary of the method: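 Phospholipidosis is scored by imaging LipidTOX-stained pits in HepG2 cells exposed to compound for 24 h at 37 C; pit counts and integrated intensities per well and per cell serve as outputs.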

[13] = qHTS assay to identify small molecule HDAC inhibitors (AID 1259364); further: potency means the concentration at half of the fitted maximal effect;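 further: wild-type HCT-116 cells with endogenous class I/II HDAC activity; nearly all actives have a fitted effect of over 45% in size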
Summary of the method: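 Relative class I and II HDAC activity is taken from the luminogenic signal in HCT-116 cells, with compound exposure 2 hr and reagent development 30 min at room temperature.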

[14] = qHTS assay to identify small molecule HDAC inhibitors - cell viability counter screen (AID 1259365)
Summary of the method: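 Luminescence from CellTiter-Glo, developed 30min at room temperature, reports viability of wild-type HCT-116 cells treated 2hr with compounds at 37 C and 5% CO2 after overnight plating.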

[15] = qHTS assay to identify small molecule agonists of the sonic hedgehog signaling (Shh) pathway - cell viability counter screen (AID 1259366); further: nearly all actives have a fitted effect of over 50% in size; further: potency means the concentration at half of the fitted maximal effect
Summary of the method: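 Cytotoxicity counter screen run in the same wells as the Shh reporter assay. NIH/3T3 cells carrying a Gli1 response element–driven luciferase were treated with DMSO-dissolved compounds for 24hr, and live-cell protease activity was measured with CellTiter-Fluor.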

[16] = qHTS assay to identify small molecule antagonists of the sonic hedgehog signaling (Shh) pathway - cell viability counter screen (AID 1259367); further: nearly all actives have a fitted effect of over 55% in size; further: potency means the concentration at half of the fitted maximal effect
Summary of the method: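 Cells: 3T3 Gli1-Luc, 2,000/well, 4 hr pre-incubation. Compounds in DMSO, then conditioned medium. Incubation 24 hr, 37C, 5% CO2. CellTiter-Fluor at 23 hr, 1 hr, fluorescence.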

[17] = qHTS assay to identify small molecule agonists of the sonic hedgehog signaling (Shh) pathway (AID 1259368; calls by dose curve;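 further: NIH/3T3-derived 3T3Gli1-Luc cells carrying a stable Gli1-driven firefly luciferase reporter; series mostly up to about 92 µM; nearly all actives have a fitted effect of over 15% in size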)
Summary of the method: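 Mouse fibroblast (NIH/3T3) reporter cells with stably integrated Gli1-Luc were treated 24 hr with compound; firefly luciferase luminescence served as the read-out.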

[18] = qHTS RealTime-Glo MT Cell Viability Assay in HepG2 cells - 0 hour (AID 1224889); further: nearly all actives have a fitted effect of over 50% in size
Summary of the method: as §3

[19] = qHTS assay to identify small molecule antagonists of the androgen receptor (AR) signaling pathway using the MDA cell line in the presence of 0.5 nM R1881 - cell viability counter screen (AID 1259242); further: potency means the concentration at half of the fitted maximal effect; nearly all actives have a fitted effect of over 45% in size
Summary of the method: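 R1881 at 0.5 nM final stimulated MDA-kb2 cells during 16 hr compound treatment at 37C. Cytotoxicity read: CellTiter-Fluor fluorescence after 30 min.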

Measured: Potency

Sequence of Estrogen receptor (Homo sapiens) (P03372 whole entry, looked up): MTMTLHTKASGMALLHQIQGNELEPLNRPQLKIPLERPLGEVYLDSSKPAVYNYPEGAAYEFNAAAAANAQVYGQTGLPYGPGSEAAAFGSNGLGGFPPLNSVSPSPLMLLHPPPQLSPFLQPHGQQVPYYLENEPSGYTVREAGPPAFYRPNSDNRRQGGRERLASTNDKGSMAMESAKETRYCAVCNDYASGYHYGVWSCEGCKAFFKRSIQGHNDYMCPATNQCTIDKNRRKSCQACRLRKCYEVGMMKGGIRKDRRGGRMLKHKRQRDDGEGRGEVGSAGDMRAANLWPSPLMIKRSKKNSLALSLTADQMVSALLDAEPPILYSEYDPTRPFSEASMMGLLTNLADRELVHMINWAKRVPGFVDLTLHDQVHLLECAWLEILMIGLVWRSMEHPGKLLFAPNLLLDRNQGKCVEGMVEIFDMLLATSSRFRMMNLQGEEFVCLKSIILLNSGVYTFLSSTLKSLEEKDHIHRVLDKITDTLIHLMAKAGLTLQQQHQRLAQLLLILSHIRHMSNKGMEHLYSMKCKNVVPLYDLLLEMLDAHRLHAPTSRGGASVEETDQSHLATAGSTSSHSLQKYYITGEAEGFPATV

O=c1c(O)c(-c2ccc(O)c(O)c2)oc2cc(O)cc(O)c12
active: [13] 27.3 µM and 24.5 µM and 11.9 µM | [15] 30.9 µM
48.6 µM (active) and inactive: [16]
not listed: [18] | [19]
inactive: all other assays above

COc1c(Cl)ccc(Cl)c1C(=O)O
not listed: [12] | [19]
inactive: all other assays above

CC1=CC(=O)CC(C)(C)C1
40 µM (active) and inactive: [1]
25.3 µM (active) and inactive: [3]
not listed: [10] | [11] | [12] | [19]
inactive: all other assays above

O=C(Cl)c1ccc(C(=O)Cl)cc1
not listed: [12] | [19]
inactive: all other assays above

COc1ccc2cc3[n+](cc2c1OC)CCc1cc2c(cc1-3)OCO2
active: [6] 4.4 µM and 10.7 µM | [19] 10.6 µM | [11] 1.55 µM and 11.9 µM
not listed: [1] | [7] | [10]
inactive: all other assays above

CC(=O)OC/C=C(\C)CCC=C(C)C
not listed: [12] | [19]
inactive: all other assays above

Cc1ncc(CO)c(CO)c1O
not listed: [11] | [19]
inactive: all other assays above

CN1CCCC1=O
not listed: [12] | [19]
inactive: all other assays above

CCCCCCCCO
not listed: [12] | [19]
inactive: all other assays above

C=C(C)CC(C)(C)C
not listed: [11] | [12] | [19]
inactive: all other assays above

CCOC(=O)CC(=O)OCC
not listed: [11] | [12] | [19]
inactive: all other assays above

O=C1C(N(CO)C(=O)NCO)N(CO)C(=O)N1CO (stereo not drawn)
not listed: [12] | [19]
inactive: all other assays above

COc1cc(NC(=O)CC(C)=O)c(OC)cc1Cl
inactive and 21.9 µM (active): [6]
not listed: [12] | [19]
inactive: all other assays above

Nc1cccc(N)n1
not listed: [12] | [19]
inactive: all other assays above
